Over roughly 68,000 sequences, “fluorescence intensity (a.u.)” has its median near 9,100; the highest 2% begin near 16,000. What follows is part of a selection rich in the highest values, with near analogues and random picks from the rest.

Chain of OsWRKY34 (Q0JBA9 entry or part of it): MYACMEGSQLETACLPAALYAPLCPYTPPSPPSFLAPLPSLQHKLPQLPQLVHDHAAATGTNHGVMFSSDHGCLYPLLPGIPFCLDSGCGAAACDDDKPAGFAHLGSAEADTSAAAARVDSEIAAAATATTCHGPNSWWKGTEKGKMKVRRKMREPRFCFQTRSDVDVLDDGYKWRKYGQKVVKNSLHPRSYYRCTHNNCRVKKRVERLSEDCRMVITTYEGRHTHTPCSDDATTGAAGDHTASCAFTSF

For this assay, the target named is OsWRKY34 (Oryza sativa, UniProt Q0JBA9 1-250). Briefly: protein-binding microarray (RPBM); PBS, 2% BSA, 51.3 ng/ul salmon testes DNA, 50 uM zinc acetate, 200 nM TF, 25 C, 1 h; high values mean tight binding. To be noted: protein: recombinant; tags: N-terminal polyhistidine and DsRed monomer fusion (pET32a); label: CyDye5-dUTP incorporated in the synthesized complementary strand; 3' TTTTT single-stranded linker to array surface; dsDNA, one strand shown. In short, it runs like this:
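In PBS with 2% BSA, salmon testes DNA and 50 µM zinc acetate, 200 nM protein was incubated on a custom Agilent array at 25 °C for 1 h and then washed off. The array had been made double-stranded by primer extension with Cy5-dUTP and blocked with 2% BSA. The proteins were transcription factors fused N-terminally to polyhistidine and DsRed, expressed in E. coli BL21-CodonPlus and purified on Ni–NTA. The binding signal is per-feature fluorescence intensity (arbitrary units) from an Axon 4000B scanner.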
For “TATACAATTGCCTTACCTGTCCCCACCTGTCACATGCCTCCGGAGTCACCTAGTGCAG”, the binding signal was 9460 fluorescence intensity (a.u.).

Regarding “AACCACTCGCTTCCAAACAATCCAAACCTTCCATGCCATTCGGAGTCACCTAGTGCAG”, the binding signal is 64700 fluorescence intensity (a.u.).

For the sequence “TTCTCCACCGCCGCCACCACCACCTCGCCTGGCCGGCCTCCGGAGTCACCTAGTGCAG”, the binding signal is 18000 fluorescence intensity (a.u.).

Regarding “TTCTCCTATCTTCAACATTTGCTTTGTTACGTTTTTGACTCGGAGTCACCTAGTGCAG”, the binding signal was 9560 fluorescence intensity (a.u.).

Take “CGTCTCGTGTCTTCTCGTCTCGACCCATCCATCCATCCCACGGAGTCACCTAGTGCAG”: the binding signal is 8570 fluorescence intensity (a.u.).

Take “TTTGGGTTGTGCTTAGGTTTCCTTCTCGGGCTTTGTTGTACGGAGTCACCTAGTGCAG”: the binding signal was 18700 fluorescence intensity (a.u.).

For the sequence “GCGCTCCCGTCGTTGTCTCCGCTGCTTTGTTTCTCGTCGCCGGAGTCACCTAGTGCAG”, the binding signal was 11600 fluorescence intensity (a.u.).

For “TTATTGTTTTTATTGTCTTTTTTTCTTTATATTTCCAAAACGGAGTCACCTAGTGCAG”, the binding signal was 11400 fluorescence intensity (a.u.).

On to “CGTTTTTGCTCGGGTGGGCTGGGTTAGGGACTCATCTGCACGGAGTCACCTAGTGCAG”, for which the binding signal was 23800 fluorescence intensity (a.u.).

For the sequence “TTCTCTTTTTCTTTTTATTTTTTCGTTCTCGTCGCCGCCGCGGAGTCACCTAGTGCAG”, the binding signal was 8330 fluorescence intensity (a.u.).

For “GGACCCACCTGCCGAACCAGCACGCATCGCGTCTCGCACCCGGAGTCACCTAGTGCAG”, the binding signal is 8590 fluorescence intensity (a.u.).

Take “GCTTGTTGTGGGCTGTGGACTGGGTGTGTGTGTGTGCTTTCGGAGTCACCTAGTGCAG”: the binding signal is 9420 fluorescence intensity (a.u.).

With “ATCTTTTTGTTGTCTTTGAATTCAGTCTGTTTTTCTCATTCGGAGTCACCTAGTGCAG”, the binding signal is 17900 fluorescence intensity (a.u.).

Take “CACACACACAAATCCACAAGTAGACATCCTTCCATGTCTTCGGAGTCACCTAGTGCAG”: the binding signal was 8380 fluorescence intensity (a.u.).

Consider “CTAGTCCTTCGTTTGAGTCCTTATATAACATTGATAGTACCGGAGTCACCTAGTGCAG”, for which the binding signal was 8500 fluorescence intensity (a.u.).

With “GTTGACTTTTTGACAAACGTTTGACTTTTCGTCTTATTCACGGAGTCACCTAGTGCAG”, the binding signal was 17400 fluorescence intensity (a.u.).

On to “GTGCGAGCTGCGCCCGTGTGATGTGGGCGGGTGGGTGTTCCGGAGTCACCTAGTGCAG”, for which the binding signal was 16900 fluorescence intensity (a.u.).

For the sequence “TGTTATTATTGCCGTTGTCTTTATTTTTCTTTTTTGAAAACGGAGTCACCTAGTGCAG”, the binding signal was 9580 fluorescence intensity (a.u.).

“ACTGGTCGAACCTTGGCGGGGAGGGGCCGGCCGGCCTCATCGGAGTCACCTAGTGCAG”: the binding signal was 8640 fluorescence intensity (a.u.).

Take “TTTCCTTTACTTTGGTGGTTCTTTTTTTTTTCTTTGTTTCCGGAGTCACCTAGTGCAG”: the binding signal is 11400 fluorescence intensity (a.u.).

As to “CTTGCTGCCTGGATTTCTCCCTGTTTGCTCCCTGACGGAGCGGAGTCACCTAGTGCAG”, the binding signal is 9470 fluorescence intensity (a.u.).

Turning to “AAGGATATAAGGGTGGTTGAGGGGTAGAATAGGAAGAAATCGGAGTCACCTAGTGCAG”, the binding signal is 9360 fluorescence intensity (a.u.).

In the case of “ATGCTCCTACTTTCCTTTGCTGTATATATTACTCCATTTGCGGAGTCACCTAGTGCAG”, the binding signal is 8260 fluorescence intensity (a.u.).

For “CATCCCTAGTCGGCGTCTTGTCATCGCCGCCCCAATCTCGCGGAGTCACCTAGTGCAG”, the binding signal is 8260 fluorescence intensity (a.u.).

For “AAATGTGGAATGGTTGGCCTGGGTTGGCTTGGGACGAGCTCGGAGTCACCTAGTGCAG”, the binding signal was 17000 fluorescence intensity (a.u.).

Regarding “AGGATTTTTTTTTTGTCAACGTATTTCTATTACCTGCTGTCGGAGTCACCTAGTGCAG”, the binding signal was 9630 fluorescence intensity (a.u.).

For “GATGGACATTGTTTGCCATCACCGTCAACGACCGTTGACTCGGAGTCACCTAGTGCAG”, the binding signal was 12900 fluorescence intensity (a.u.).

“CTTCGTTCGTTGGATTCGCTCTCGCGCGCCGCCGCCGCCGCGGAGTCACCTAGTGCAG”: the binding signal is 11200 fluorescence intensity (a.u.).

Turning to “GGAGGAGGAGGTGGTGGTGGTGGTGAAGCCGCGGAGGTGCCGGAGTCACCTAGTGCAG”, the binding signal was 18000 fluorescence intensity (a.u.).

“GAGTAGTAAGTTATATCCCTCAACCATTTCACTTCACACACGGAGTCACCTAGTGCAG”: the binding signal was 9600 fluorescence intensity (a.u.).

For the sequence “TCCCAACCCACCGTTCCATTCTCTCGAGCTCACCCCGTCACGGAGTCACCTAGTGCAG”, the binding signal is 10500 fluorescence intensity (a.u.).

Consider “TTGGGTTTAGGGCGGTAATTCGGTTGACCGCGATAGTTCACGGAGTCACCTAGTGCAG”, for which the binding signal was 12400 fluorescence intensity (a.u.).

Regarding “GTTAACTTTTGGTAGTTGCAGGGGTTCTATAGGTGGGCAGCGGAGTCACCTAGTGCAG”, the binding signal is 8640 fluorescence intensity (a.u.).

In the case of “TGCTTTGGTTGTCTTCTTTATCTAGAAGGCTTTGATTGCTCGGAGTCACCTAGTGCAG”, the binding signal was 9520 fluorescence intensity (a.u.).

Consider “CTTATCTCTCTCGTTTTCCACGCACACGTTTTTCAAACCGCGGAGTCACCTAGTGCAG”, for which the binding signal is 8940 fluorescence intensity (a.u.).

On to “GGGCGTGTGGTTGAGAACTTGATTGGGATGATGATGAGACCGGAGTCACCTAGTGCAG”, for which the binding signal is 10400 fluorescence intensity (a.u.).

As for “GGGGTGACATTTCAATTGTTTTTCTCTTATATTTGTAATCCGGAGTCACCTAGTGCAG”, the binding signal is 20100 fluorescence intensity (a.u.).

With “CATTACCGCCACCTTCGATGCCGCCGCCTGCCGCTACCCGCGGAGTCACCTAGTGCAG”, the binding signal was 8580 fluorescence intensity (a.u.).

On to “CCTTCTCGGGCTTTGTTGTACGTATGCGTCTCGTGTTGGGCGGAGTCACCTAGTGCAG”, for which the binding signal was 8780 fluorescence intensity (a.u.).

Turning to “GCAAACTTTATTGCTCCGCGTTCTTCCTTTCTCTGTGTTTCGGAGTCACCTAGTGCAG”, the binding signal is 8910 fluorescence intensity (a.u.).

Take “TTTAGTACGTGTTTGACCATTCGTCTTATTAAAAAAATTTCGGAGTCACCTAGTGCAG”: the binding signal was 9130 fluorescence intensity (a.u.).

Regarding “TCCGTCCATCCTCACTATCATTAGTACTACTGGTTCTTCTCGGAGTCACCTAGTGCAG”, the binding signal is 12200 fluorescence intensity (a.u.).
